Assay outcomes from PubChem BioAssay.
Compounds with a hit are over-represented: about 12% of the library has one in this group of screens.
SARS PLP yeast: qHTS of Yeast-based Assay for SARS-CoV PLP | S. cerevisiae expressing SARS-CoV PLpro, growth rescue | 330,000 compounds, 0.19% hits | Potency, µM (top dose mostly 32.9 µM), usual class: activators | AID 485353, 2010; calls by dose curve; note: nearly all actives have a fitted effect of over 55% in size
Sm TGR block: qHTS Assay for the Inhibitors of Schistosoma Mansoni Peroxiredoxins | Schistosoma mansoni thioredoxin glutathione reductase (TGR), Q962Y6 | purified TGR, DTNB reduction, TNB absorbance 405 nm | Potency, µM (titrated, usually from 114 µM), hits mostly inhibitors | 360,000 compounds, 3% hits | AID 485364, 2010; note: nearly all actives have a fitted effect of over 60% in size
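Kinetic colorimetric format: TGR-catalysed, NADPH-driven DTNB reduction monitored via TNB absorbance. Enzyme dispensed at 20 nM; compound exposure 15 min at room temperature before reaction start.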
Pf growth 48h: Primary qHTS for delayed death inhibitors of the malarial parasite plastid, 48 hour incubation; P. falciparum luciferase growth in erythrocytes, 48 h; Potency, µM (highest dose often 28.7 µM), usual class: inhibitors; 310,000 compounds, 5.9% hits; AID 504832, 2011
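Erythrocytes infected with P. falciparum carrying an integrated firefly luciferase reporter (2% hematocrit, 0.1% parasitemia final) were exposed to compounds in RPMI 1640 with 0.5% Albumax at 37 C, 5% CO2. Growth inhibition was scored as reduced luminescence.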
AmpC inh detg: qHTS Inhibitors of AmpC Beta-Lactamase (assay with detergent) | AmpC hydrolysis of nitrocefin, absorbance 480 nm, 0.01% Triton | P00811 | Potency, µM (series often up to 114 µM), usual class: inhibitors | 370,000 compounds, 0.041% hits; note: nearly all actives have a fitted effect of over 25% in size
Target sequence (P00811 whole entry, looked up): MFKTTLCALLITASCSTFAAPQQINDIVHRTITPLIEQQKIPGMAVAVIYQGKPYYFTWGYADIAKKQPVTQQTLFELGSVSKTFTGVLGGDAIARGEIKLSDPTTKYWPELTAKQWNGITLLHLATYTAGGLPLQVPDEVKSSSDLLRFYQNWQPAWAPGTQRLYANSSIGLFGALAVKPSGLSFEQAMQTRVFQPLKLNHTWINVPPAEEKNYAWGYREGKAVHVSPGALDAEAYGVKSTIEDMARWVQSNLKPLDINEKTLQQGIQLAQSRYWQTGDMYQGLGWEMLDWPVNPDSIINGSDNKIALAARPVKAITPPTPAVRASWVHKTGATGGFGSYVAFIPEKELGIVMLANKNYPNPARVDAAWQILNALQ
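AmpC (5.3 nM in the dispensed reagent) in 20 mM phosphate pH 7.0 with 0.01% (detergent screen) or 0.0001% Triton X-100 was preincubated with compounds for 15 min at room temperature. Nitrocefin was then added from an 800 uM solution, and hydrolysis was followed at 480 nm.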
AmpC inh no detg: qHTS Inhibitors of AmpC Beta-Lactamase (assay without detergent) | AmpC nitrocefin hydrolysis, absorbance 480 nm, 0.0001% Triton | P00811 | 330,000 compounds, 0.52% hits | Potency, µM (highest dose often 57.1 µM), hits mostly inhibitors | AID 485341, 2010; note: nearly all actives have a fitted effect of over 20% in size
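AmpC (5.3 nM in the dispensed reagent) in 20 mM phosphate pH 7.0 with 0.01% (detergent screen) or 0.0001% Triton X-100 was preincubated with compounds for 15 min at room temperature. Nitrocefin was then added from an 800 uM solution, and hydrolysis was followed at 480 nm.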
Pf growth 96h: Primary qHTS for delayed death inhibitors of the malarial parasite plastid, 96 hour incubation | Potency, µM (top dose mostly 28.7 µM), hits mostly inhibitors | P. falciparum luciferase reporter growth, 96 h | AID 504834, 2011 | 320,000 compounds, 6.9% hits
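Two parasite generations (96 h, 37 C, 5% CO2) of compound exposure in infected erythrocytes (0.05% parasitemia, 2% hematocrit). Luciferase-reporter P. falciparum; decreased luminescence indicates inhibited growth, aimed at apicoplast-acting delayed death.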
Large screens that a line does not name were inactive. Unless noted, calls come from the whole dose curve; as a rule, active = well fitted curve in the direction sought with a large enough effect; inconclusive = small, poorly fitted or top-dose-only effect, or another doubt; inactive = no such curve, though single readings can be large; an effect the other way counts as inactive or inconclusive.

Cc1cc2cc(C)c3nnc(SCC(=O)N4CCCc5ccccc54)n3c2cc1C	none
Nc1cc(=O)[nH]c(SCc2nnnn2-c2ccc(Cl)cc2)n1	Pf growth 96h 0.21µM
COc1cc2c(cc1OC)C1O[C@](c3ccsc3)(C2)Oc2cc(-c3ccccc3)oc(=O)c21	Sm TGR block 7.1µM, Pf growth 48h inconclusive, Pf growth 96h 1.5µM
CCn1c(SCC(=O)N2CCCc3ccccc32)nnc1-c1c[nH]c2ccccc12	Pf growth 48h inconclusive, AmpC inh detg inconclusive
O=c1ccn(C2OC(COP(=O)(O)OC3C(CO)OC(n4ccc(=O)[nH]c4=O)C3O)C(O)C2O)c(=O)[nH]1 (configuration not stated)	none (no result: SARS PLP yeast, Sm TGR block, AmpC inh detg, AmpC inh no detg)
CCn1cc(C(=O)NN)c(=O)c2cc(F)c(N3CCOCC3)cc21	Pf growth 48h inconclusive, Pf growth 96h 12µM
Cn1c2ccccc2c2cc(/C=N/NC(=O)c3ccc(N)cc3)ccc21	Pf growth 48h 13µM, Pf growth 96h inconclusive
COc1cc(OC)c(NC2=CC(=O)C(=O)c3ccccc32)cc1Cl	Sm TGR block inconclusive, Pf growth 48h 0.33µM
COc1cc(C(=O)N2CCN(C(=O)c3ccco3)CC2)c([N+](=O)[O-])cc1OC	none
O=C(c1cccc(Cl)c1)N1CCC(=O)N(C(COCc2cccc(Cl)c2)Cc2ccccc2)CC1 (configuration not stated)	Pf growth 48h inconclusive, Pf growth 96h 13µM
Cc1ccc(SCc2[nH]nc3c2C2(CCSCC2)C(C#N)=C(N)O3)cc1	AmpC inh no detg 28µM (no result: Pf growth 96h)
O=C(OCCc1cc2ccccc2c(=O)o1)c1ccccc1C(F)(F)F	Pf growth 48h inconclusive, Pf growth 96h inconclusive
Cc1ccc(O)c(CP(=O)(c2ccccc2)c2ccccc2)c1	Pf growth 48h inconclusive, Pf growth 96h inconclusive
CCn1c(SCc2nc3ccccc3nc2C)nnc1-c1cccs1	Pf growth 48h 10µM
O=C(Nc1nc(-c2ccc(S(=O)(=O)N3CCCC3)cc2)cs1)C1COc2ccccc2O1 (configuration not stated)	Pf growth 48h 9.3µM
CC1CCc2c(sc(NC(=O)c3cc4nc(-c5ccc(Cl)cc5)cc(C(F)(F)F)n4n3)c2C#N)C1 (configuration not stated)	none (no result: SARS PLP yeast, Pf growth 48h, AmpC inh no detg, Pf growth 96h)
CC(C)(CO)NCc1c(OCc2ccc(Cl)cc2)ccc2ccccc12	Pf growth 48h inconclusive, AmpC inh detg inconclusive, Pf growth 96h 4.1µM
O=C(Nc1ccc(Cl)cc1)Nc1ccccc1CC[N+](=O)[O-]	Pf growth 48h 12µM, Pf growth 96h inconclusive
Cc1ccc(C)c(OCC(=O)Nc2ccc(S(=O)(=O)N3CCN(C)CC3)cc2)c1	Pf growth 48h inconclusive, AmpC inh detg inconclusive, Pf growth 96h inconclusive
CC(C)CC(COCc1cccc(Cl)c1)N1CCN(C(=O)c2ccc(C(F)(F)F)cc2)CCC1=O (configuration not stated)	Pf growth 48h 13µM, Pf growth 96h 7.4µM
CCN(CC)C(=O)OCCc1cc2ccccc2c(=O)o1	Sm TGR block 3.2µM, Pf growth 96h inconclusive
CC(C)CC(COCc1ccc([N+](=O)[O-])cc1)N1CCN(C(=O)c2ccc(C(F)(F)F)cc2)CCC1=O (configuration not stated)	Pf growth 48h inconclusive, Pf growth 96h inconclusive
CCN(CC)S(=O)(=O)c1ccc(C(=O)Nc2cc(S(=O)(=O)N3CCOCC3)ccc2O)cc1	none (no result: Sm TGR block, Pf growth 48h, AmpC inh detg, Pf growth 96h)
CSc1ncnc2c1ccn2CC(=O)Nc1ccc(C)c(C)c1	none
CCOc1ccc(/C=C2\CCc3ccccc3C2=O)cc1	none
COc1ccc(C(c2nnnn2C2CCCCC2)N2CCN(c3ccccc3)CC2)cc1 (configuration not stated)	Pf growth 48h 10.4µM
O=C(/C=C/c1ccc(-c2ccccc2[N+](=O)[O-])o1)c1ccco1	Sm TGR block 35µM
Cc1ccc(S(=O)(=O)Nc2ccc(S(=O)(=O)Nc3nccs3)cc2)c([N+](=O)[O-])c1	AmpC inh detg inconclusive, Pf growth 96h 2.9µM
CCN(C(=O)Cn1cnc2onc(-c3ccc(F)cc3)c2c1=O)c1cc(C)ccc1C	none (no result: SARS PLP yeast, Pf growth 48h, AmpC inh no detg, Pf growth 96h)
CC(CN1CCCC1)OC(=O)c1ccc(Cl)cc1 (configuration not stated)	none
Cc1ccc2nc(N(CCCN(C)C)C(=O)c3ccc4ncsc4c3)sc2c1	none
CCC(C)c1ccc(C2C3=C(Nc4nc(N)[nH]c(=O)c42)c2ccccc2C3=O)cc1 (configuration not stated)	Pf growth 96h inconclusive
CCOP(=O)(OCC)C(NC(=O)c1cc([N+](=O)[O-])cc([N+](=O)[O-])c1)C(F)(F)F (configuration not stated)	Sm TGR block 13µM
Cc1c(C(c2ccccc2O)c2c(C)n(C)n(-c3ccccc3)c2=O)c(=O)n(-c2ccccc2)n1C	Pf growth 48h inconclusive
Cc1nn(-c2ccccc2)c(N)c1C1(O)C(=O)N(C(C)C)c2ccccc21 (configuration not stated)	none
CC1=CC(=Nc2c(C)n(C)n(-c3ccccc3)c2=O)C=CC1=O	Sm TGR block 2.82µM, Pf growth 48h inconclusive, Pf growth 96h inconclusive
CN(C)c1nc(N)nc(Nc2ccccc2C#N)n1	AmpC inh no detg 0.2µM, Pf growth 96h 13µM
CCOC(=O)c1ccc(NC(=O)C(C)N2C(=O)c3ccccc3C2=O)cc1 (configuration not stated)	AmpC inh detg inconclusive, Pf growth 96h inconclusive
CC1=C/C(=C(\c2cc(C)c(O)c(Br)c2)c2ccccc2S(=O)(=O)O)C=C(Br)C1=O	Sm TGR block inconclusive, Pf growth 48h inconclusive, Pf growth 96h 10µM
Cc1nc2c(-c3ccccc3)c(C)nn2c(C)c1CCC(=O)N1CCN(c2ccc(F)cc2)CC1	none (no result: SARS PLP yeast, Pf growth 48h, AmpC inh no detg, Pf growth 96h)
O=C1CNC(=S)N1CCc1ccc(O)c(O)c1	Sm TGR block 1.8µM, Pf growth 48h inconclusive
Cc1cccc(COCC(CC(C)C)N2CCN(C(=O)c3ccc(C(C)(C)C)cc3)CCC2=O)c1 (configuration not stated)	Pf growth 48h 7.4µM, Pf growth 96h inconclusive
CCCn1c2ccccc2c2cnn(CC(=O)NCc3ccc(OC)cc3)c(=O)c21	none (no result: SARS PLP yeast, Pf growth 48h, AmpC inh no detg, Pf growth 96h)
CCn1cc(C(=O)O)c(=O)c2cc(F)c(N3CCN(C(=O)Nc4ccccc4)CC3)cc21	Pf growth 48h 0.47µM
Nc1c(N(CCC2=CCCCC2)C(=O)COc2ccc(F)cc2)c(=O)[nH]c(=O)n1Cc1ccccc1	Pf growth 48h inconclusive, Pf growth 96h inconclusive
COc1ccc(C(c2nnnn2C2CCCC2)N2CCN(c3ccccc3)CC2)cc1 (configuration not stated)	Pf growth 48h 9.28µM, Pf growth 96h inconclusive
